hcDAF12 agonist: H. contortus DAF-12 activation, primary screen; hit rate 1.4% among 370,000; HEK293 hcDAF-12 lit1-tk-luc reporter, luminescence; 0% DMSO, 100% Δ7-dafachronic acid; activation, % at 6.8 µM;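 active = activation above the mean of all tested compounds plus 3 SD, cut at about 5.5% in these data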;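 also: 100% = response to 3 µM Δ7-dafachronic acid high control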
DAX1 inh-1: NR0B1 (DAX1) inhibition. P51843. HEK293 Gal4-DAX1 luciferase reporter, luminescence. inhibition, % at 6.75 µM. hit rate 0.99% among 340,000. AID 504766;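 active = inhibition above the mean over all tested compounds plus 3 SD, cut at about 4.2% in these data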;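 also: 0% = DAX1-transfected cells with DMSO and 100% = empty-vector control cells with DMSO; inhibition shows as a rise in luminescence from relieved DAX1 repression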
Target sequence (P51843 207-470 limits assumed): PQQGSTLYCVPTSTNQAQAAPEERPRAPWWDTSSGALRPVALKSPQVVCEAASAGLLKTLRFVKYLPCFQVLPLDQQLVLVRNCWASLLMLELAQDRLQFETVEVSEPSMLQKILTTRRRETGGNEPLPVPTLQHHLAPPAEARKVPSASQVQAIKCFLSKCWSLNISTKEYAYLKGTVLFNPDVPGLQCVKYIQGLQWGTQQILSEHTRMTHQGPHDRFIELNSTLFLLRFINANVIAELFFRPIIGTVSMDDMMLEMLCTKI
DAX1 inh-2: DAX1 (NR0B1) inhibition, primary screen; hit rate 1.1% among 370,000; HEK293T StAR-luciferase reporter, SF-1/DAX-1 repression relief; inhibition, % at 6.8 µM;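 active = inhibition above the mean over all tested compounds plus 3 SD, cut at about 3.6% in these data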;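 also: 0% = DAX-1 cells with DMSO and 100% = cells lacking DAX-1 with DMSO; higher inhibition means more luminescence from relief of DAX-1 repression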
hgDAF12 agonist: agonists of H. glycines DAF-12 nuclear receptor | HEK293 GAL4-hgDAF12 UAS-luciferase reporter, agonist luminescence; normalized to butyrate control | activation, % at 6.8 µM | AID 687014 | hit rate 1.8% among 370,000;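 active = activation above a cutoff set at the mean of all screened compounds plus 3 SD, cut at about 10% in these data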;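 also: 0% = DMSO wells and 100% = sodium butyrate wells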
ssDAF12 agonist: activates DAF-12 receptor from parasite S. stercoralis. HEK293 ssDAF-12/GRIP1 lit1-tk-luc reporter, luminescence; % of 3 µM dafachronic acid response. hit rate 1% among 370,000. activation, % at 6.8 µM. AID 652126;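 active = activation above the mean over all tested compounds plus 3 SD, cut at about 0.9% in these data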;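 also: 0% = DMSO-only wells and 100% = 3 µM delta7-dafachronic acid wells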
hgDAF12 conf: hgDAF-12 agonism, confirmation assay | shares compounds with hgDAF12 agonist | HEK293 GAL4-hgDAF12 luciferase reporter, agonist mode; percent of butyrate response | hit rate 80% among 3,300 | activation, % at 6.8 µM | AID 743050;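 active = mean activation over triplicate wells above the hit cutoff derived from the earlier primary screen, cut at about 11% in these data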;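 also: 0% = DMSO low control and 100% = 2 mM sodium butyrate high control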
LXRb DAF12 ctr: LXR-beta agonism as DAF-12 counter-screen | shares compounds with hgDAF12 agonist | HEK293 Gal4-LXR luciferase reporter, 24 h | activation, % at 6.8 µM | 3,300 tested, under 10 active | AID 743051;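 active = mean activation of the triplicate above a set limit carried over from the primary screen, none filed active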
Numbers without * were called inactive; nt = no result given. A selection: hits, their analogues and other compounds. The true share with any hit is near 4.1%.

SMILES	hcDAF12 agonist	DAX1 inh-1	DAX1 inh-2	hgDAF12 agonist	ssDAF12 agonist	hgDAF12 conf	LXRb DAF12 ctr
CC/C(=N\NC(=O)c1ccccc1Cl)c1c(O)n(C2CCCCC2)c(=O)[nH]c1=O	-1	0	3	7	-1	nt	nt
NC(Cc1ccccc1)c1nc2ccccc2[nH]1 (stereo not drawn)	2	2	0	1	0	nt	nt
CCCCn1c(O)c(/C=C2/C=CC=N2)c(=O)[nH]c1=O	-2	5.4*	0	0	-1	nt	nt
O=C1OC(c2ccc(Br)cc2)=N/C1=C\N1CC2CC(C1)c1cccc(=O)n1C2 (stereo not drawn)	-2	0	0	1	-2	nt	nt
O=c1[nH]c(=S)[nH]c(O)c1/C=C1/C=c2ccccc2=N1	5.8*	3	0	3	0	nt	nt
O=C1c2ccccc2-c2cccc3cccc1c23	3	0	3	8	0	nt	nt
O=C(NCCN1CCC2(CC1)C(=O)NCN2c1ccccc1)c1ccccc1C(F)(F)F	0	nt	-1	-1	-1	nt	nt
CCOc1ccc(N2C(=O)NC(=O)/C(=C\c3cc(OC)c(OC)cc3[N+](=O)[O-])C2=O)cc1	nt	-1	nt	nt	nt	nt	nt

High-throughput results from PubChem BioAssay.
